Measurements taken from PubChem BioAssay (NCATS).
Inconclusive results are not listed. Active and inactive are the calls of the source. Unless noted, the call rests on the fitted dose curve.

Key:
[1] = Cell Viability - BJ (AID 421); settings: BJ fibroblast viability, qHTS;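 further: potency means the concentration at half of the fitted maximal effect; cells exposed to compound for 40 hours at 37 °C before readout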
How it was run: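 Normal human BJ foreskin fibroblasts, 1500/well in complete medium, treated 40 hr at 37 °C. Cellular ATP by CellTiter-Glo luminescence; normalized to DMSO and 100 uM tamoxifen, AC50 from Hill fit.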

[2] = Cell Viability - Jurkat (AID 426;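 active means dose-dependent loss of cell ATP signal giving a full or clear fitted curve, ranked by lower potency value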; further: potency means the concentration at half of the fitted maximal effect); settings: qHTS
How it was run: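 Jurkat (Clone E6-1) cells, 5000/well in complete medium, exposed to compounds for 40 hr at 37C; intracellular ATP measured by CellTiter-Glo luminescence after 20 min at room temperature. AC50 from Hill fits.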

[3] = Cell Viability - Hek293 (AID 427;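 active means compounds whose dose-response curve shows a full or clear partial loss of cell viability, called from curve shape rather than a numeric limit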;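 further: potency means the concentration at half of the fitted maximal effect; cells exposed to compound for 40 hours at 37 °C before reading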); settings: qHTS
How it was run: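 HEK293 cells in complete medium were exposed to compound for 40 hr at 37 °C, then cellular ATP was read by CellTiter-Glo luminescence. Data were normalized to DMSO (basal) and 100 uM tamoxifen (100% inhibition), and AC50 came from Hill fits.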

[4] = Cell Viability - HepG2 (AID 433); settings: qHTS;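 further: potency means the concentration at half of the fitted maximal effect; potency for ATP loss meaning cytotoxicity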
How it was run: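 In this qHTS format, a 40 h, 37 °C compound incubation of HepG2 cells in complete medium precedes a 20 min CellTiter-Glo step at room temperature. Tamoxifen and doxorubicin serve as positive controls; Hill-equation fits yield AC50.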

[5] = Cell Viability - MRC5 (AID 434); settings: MRC5 lung fibroblast viability, qHTS;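 further: potency means the concentration at half of the fitted maximal effect; potency reflects cytotoxicity seen as loss of intracellular ATP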
How it was run: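 MRC5 normal human lung fibroblasts (1500/well) were treated with compounds for 40 hr at 37 °C in complete medium, and viable cells were measured as intracellular ATP by CellTiter-Glo luminescence. AC50 came from Hill fits, normalized to DMSO and 100 uM tamoxifen.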

[6] = Cell Viability - SK-N-SH (AID 435); settings: SK-N-SH neuroblastoma cell viability qHTS;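 further: potency means the concentration at half of the fitted maximal effect; compound exposure lasted 40 h at 37 °C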
How it was run: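 Human neuroblastoma line, 40 h exposure at 37 °C, ATP quantified via luciferase luminescence; DMSO and 100 uM tamoxifen define 0 and 100% inhibition for AC50 fitting.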

[7] = molecular target: Mitogen-activated protein kinase 10 (Mus musculus) (UniProt Q61831); test: JNK3 AlphaScreen Assay (AID 530; active means well fitted curve in either direction with a large enough effect, not every such curve was filed as active;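 further: kinase came from lysate of stimulated human HepG2 cells; signal reports phosphorylation of biotinylated GST-cJun 1-79 at Ser73 with 10 µM ATP; on the % scale 0 is the no-effect control and ±100 the full control effect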); settings: JNK3 lysate, c-Jun phosphorylation; series mostly up to 57.1 µM
How it was run: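 Inhibitors reduce antibody binding to phosphorylated biotin-cJun, lowering AlphaScreen luminescence. Lysates from HepG2 cells pre-activated by IL-1beta plus TNF-alpha supplied JNK3; compounds were titrated.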

[8] = Cell Viability - N2a (AID 540; active means well fitted curve in the direction sought with a large enough effect; an effect the other way counts as inactive or inconclusive;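 further: plate controls were DMSO alone for no effect and tamoxifen control for full effect; nearly all actives have a fitted effect of over 45% in size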); settings: N2a mouse neuroblastoma cell viability; activity change, negative = cytotoxicity: at 92.2 µM (top of the series)
How it was run: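 Mouse neuroblastoma N2a cells, 1500/well, exposed to compounds 40 h at 37 °C in complete medium. Viability measured as cellular ATP by CellTiter-Glo luminescence; AC50 from Hill fits of concentration-response.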

[9] = Cell Viability - NIH 3T3 (AID 541; active means well fitted curve in the direction sought with a large enough effect; an effect the other way counts as inactive or inconclusive;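 further: plate controls were DMSO alone for no effect and tamoxifen positive control for full effect; nearly all actives have a fitted effect of over 25% in size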); settings: NIH 3T3 cell viability, qHTS; activity change, negative = cytotoxicity: at 92.2 µM (top of the series)
How it was run: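 Mouse NIH 3T3 fibroblasts, 1000 cells/well, rested 5 hr at 37 °C, then exposed to compound for 40 hr at 37 °C in complete medium. Viability read as intracellular ATP by CellTiter-Glo luminescence; AC50 from Hill-equation fits of concentration-response data.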

[10] = Cell Viability - HUV-EC-C (AID 542; active means well fitted curve in the direction sought with a large enough effect; an effect the other way counts as inactive or inconclusive; further: on the % scale 0 is the no-effect control and ±100 the full control effect; nearly all actives have a fitted effect of over 35% in size); settings: HUV-EC-C endothelial cell viability, qHTS; series mostly up to 92.2 µM
How it was run: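 HUV-EC-C human vascular endothelial cells, 1000/well, exposed to compound for 40 hr at 37 °C in complete medium. Intracellular ATP was read by CellTiter-Glo luminescence. AC50 came from Hill-equation fits of concentration-response data.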

CC(=O)c1nccs1
inactive: Potency [1] > 92 µM | Potency [2] > 92 µM | Potency [3] > 92 µM | Potency [4] > 92 µM | Potency [5] > 92 µM | Potency [6] > 92 µM | outcome [7] | activity change, negative = cytotoxicity [8] 2.98% | Potency [9] | Potency [10]

CC(=O)Nc1ccc(N)cc1
inactive: Potency [1] > 92 µM | Potency [2] > 92 µM | Potency [3] > 92 µM | Potency [4] > 92 µM | Potency [5] > 92 µM | Potency [6] > 92 µM | outcome [7] | activity change, negative = cytotoxicity [8] 4.55% | Potency [9] | Potency [10]

CCC(C)(C)C(=O)O
inactive: Potency [1] > 92 µM | Potency [2] > 92 µM | Potency [3] > 92 µM | Potency [4] > 92 µM | Potency [5] > 92 µM | Potency [6] > 92 µM | outcome [7] | activity change, negative = cytotoxicity [8] 6.55% | Potency [9] | Potency [10]

ClC/C=C/CCl
inactive: Potency [1] > 92 µM | Potency [2] > 92 µM | Potency [3] > 92 µM | Potency [4] > 92 µM | Potency [5] > 92 µM | Potency [6] > 92 µM | outcome [7] | activity change, negative = cytotoxicity [8] -2.88% | Potency [9] | Potency [10]

c1ccc2[nH]cnc2c1
inactive: Potency [1] > 92 µM | Potency [2] > 92 µM | Potency [3] > 92 µM | Potency [4] > 92 µM | Potency [5] > 92 µM | Potency [6] > 92 µM | outcome [7] | activity change, negative = cytotoxicity [8] -1.37% | Potency [9] | Potency [10]

O=Nc1ccc(NO)cc1
active: Potency [2] 51.1 µM
inactive: Potency [1] > 92 µM | Potency [3] > 92 µM | Potency [4] > 92 µM | Potency [5] > 92 µM | Potency [6] > 92 µM | outcome [7] | activity change, negative = cytotoxicity [8] 16.3% | Potency [9] | Potency [10]

CCOc1cccc(N)c1
inactive: Potency [1] > 92 µM | Potency [2] > 92 µM | Potency [3] > 92 µM | Potency [4] > 92 µM | Potency [5] > 92 µM | Potency [6] > 92 µM | outcome [7] | activity change, negative = cytotoxicity [8] 4.96% | Potency [9] | Potency [10]

CC(=O)C1(C)CC2=C(CCCC2(C)C)CC1C (stereo not given)
inactive: Potency [1] > 92 µM | Potency [2] > 92 µM | Potency [3] > 92 µM | Potency [4] > 92 µM | Potency [5] > 92 µM | Potency [6] > 92 µM | outcome [7] | activity change, negative = cytotoxicity [8] -8.12% | Potency [9] | Potency [10]

Cc1ccc(C)o1
inactive: Potency [1] > 92 µM | Potency [2] > 92 µM | Potency [3] > 92 µM | Potency [4] > 92 µM | Potency [5] > 92 µM | Potency [6] > 92 µM | outcome [7] | activity change, negative = cytotoxicity [8] -9.8% | Potency [9] | Potency [10]

CCCC(Cl)CCCC(Cl)CCC(Cl)CCC(Cl)CCC(Cl)CCCC(Cl)CCC (stereo not given)
inactive: Potency [1] > 92 µM | Potency [2] > 92 µM | Potency [3] > 92 µM | Potency [4] > 92 µM | Potency [5] > 92 µM | Potency [6] > 92 µM | outcome [7] | activity change, negative = cytotoxicity [8] -0.927% | Potency [9] | Potency [10]

O=Cc1ccc(CO)o1
inactive: Potency [1] > 92 µM | Potency [2] > 92 µM | Potency [3] > 92 µM | Potency [4] > 92 µM | Potency [5] > 92 µM | Potency [6] > 92 µM | outcome [7] | activity change, negative = cytotoxicity [8] 1.46% | Potency [9] | Potency [10]

Cc1ccccc1C=O
inactive: Potency [1] > 92 µM | Potency [2] > 92 µM | Potency [3] > 92 µM | Potency [4] > 92 µM | Potency [5] > 92 µM | Potency [6] > 92 µM | outcome [7] | activity change, negative = cytotoxicity [8] 2.15% | Potency [9] | Potency [10]

CCNS(=O)(=O)c1ccc(C)cc1
inactive: Potency [1] > 92 µM | Potency [2] > 92 µM | Potency [3] > 92 µM | Potency [4] > 92 µM | Potency [5] > 92 µM | Potency [6] > 92 µM | outcome [7] | activity change, negative = cytotoxicity [8] -13.9% | Potency [9] | Potency [10]

O=C(O)c1cc(Cl)cc(Cl)c1
inactive: Potency [1] > 92 µM | Potency [2] > 92 µM | Potency [3] > 92 µM | Potency [4] > 92 µM | Potency [5] > 92 µM | Potency [6] > 92 µM | outcome [7] | activity change, negative = cytotoxicity [8] -1.73% | Potency [9] | Potency [10]

ICCc1ccccc1
inactive: Potency [1] > 92 µM | Potency [2] > 92 µM | Potency [3] > 92 µM | Potency [4] > 92 µM | Potency [5] > 92 µM | Potency [6] > 92 µM | outcome [7] | activity change, negative = cytotoxicity [8] 0.359% | Potency [9] | Potency [10]

Cc1cc(C(=O)O)ccc1[N+](=O)[O-]
inactive: Potency [1] > 92 µM | Potency [2] > 92 µM | Potency [3] > 92 µM | Potency [4] > 92 µM | Potency [5] > 92 µM | Potency [6] > 92 µM | outcome [7] | activity change, negative = cytotoxicity [8] 4.23% | Potency [9] | Potency [10]

Cc1ccc2oc(=O)ccc2c1
inactive: Potency [1] > 92 µM | Potency [2] > 92 µM | Potency [3] > 92 µM | Potency [4] > 92 µM | Potency [5] > 92 µM | Potency [6] > 92 µM | outcome [7] | activity change, negative = cytotoxicity [8] -1.53% | Potency [9] | Potency [10]
